Compounds with a hit are over-represented: about 11% of the library has one in this group of screens.
BAZ2B inh = qHTS Assay for Inhibitors of BAZ2B. Bromodomain adjacent to zinc finger domain protein 2B (Homo sapiens), Q9UIF8. AlphaScreen BAZ2B-H3K14Ac peptide displacement. Potency, µM (doses to about 114 µM), usual class: inhibitors. 360,000 tested, 4.4% active; also: nearly all actives have a fitted effect of over 60% in size
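In this displacement format the biotinylated H3(5-23) peptide acetylated at Lys14 serves as ligand at 50 nM, with BAZ2B at 50 nM in PBS pH 7.4 containing 0.01% Tween-20. Donor and acceptor beads are 10 ug/mL final.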
HP1b chromo inh = HTS for Inhibitors of HP1-beta Chromodomain Interactions with Methylated Histone Tails; Chromobox protein homolog 1 (Homo sapiens), P83916; AlphaScreen HP1-beta / biotin-H3K9me3 peptide binding; Potency, µM (doses to about 114 µM), actives largely listed as inhibitors; 390,000 tested, 0.56% active; also: nearly all actives have a fitted effect of over 70% in size
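AlphaScreen: HP1-beta (50 nM) preformed 30 min with biotin-H3(1-18)K9me3 peptide (50 nM) in PBS pH 7.4, 0.01% Tween-20. Compound added for 30 min at RT, then streptavidin donor/nickel chelate acceptor beads (10 ug/mL) for 30 min.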
L3MBTL1 inh = qHTS Assay for the Inhibitors of L3MBTL1; AlphaScreen L3MBTL1–H3K9me1 peptide binding; Potency, µM (top dose mostly 57.1 µM), usual class: inhibitors; 230,000 tested, 0.66% active; also: nearly all actives have a fitted effect of over 60% in size
Target sequence (Q9Y468 whole entry, looked up): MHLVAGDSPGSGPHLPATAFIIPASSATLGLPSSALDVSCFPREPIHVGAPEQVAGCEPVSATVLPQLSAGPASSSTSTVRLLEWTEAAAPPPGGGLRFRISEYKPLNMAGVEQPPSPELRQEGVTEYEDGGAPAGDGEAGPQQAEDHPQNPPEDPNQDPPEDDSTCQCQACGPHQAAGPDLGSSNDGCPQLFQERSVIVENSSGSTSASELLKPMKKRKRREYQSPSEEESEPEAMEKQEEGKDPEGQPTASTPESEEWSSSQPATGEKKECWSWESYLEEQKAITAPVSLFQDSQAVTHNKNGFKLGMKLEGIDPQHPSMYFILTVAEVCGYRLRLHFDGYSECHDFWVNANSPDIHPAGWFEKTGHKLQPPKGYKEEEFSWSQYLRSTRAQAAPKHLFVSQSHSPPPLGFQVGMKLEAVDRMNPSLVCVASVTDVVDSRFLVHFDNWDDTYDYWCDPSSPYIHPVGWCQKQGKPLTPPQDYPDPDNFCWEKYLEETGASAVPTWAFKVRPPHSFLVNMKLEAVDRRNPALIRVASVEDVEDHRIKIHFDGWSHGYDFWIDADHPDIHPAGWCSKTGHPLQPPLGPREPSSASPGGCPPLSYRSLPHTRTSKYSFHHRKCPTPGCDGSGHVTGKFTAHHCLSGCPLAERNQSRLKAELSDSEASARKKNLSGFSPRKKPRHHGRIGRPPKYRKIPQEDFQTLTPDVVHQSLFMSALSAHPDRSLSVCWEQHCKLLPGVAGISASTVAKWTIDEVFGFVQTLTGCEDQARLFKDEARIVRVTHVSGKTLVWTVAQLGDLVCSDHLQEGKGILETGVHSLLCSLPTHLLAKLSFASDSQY
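AlphaScreen assay: L3MBTL1 (50 nM final) was preincubated 30 min at room temperature with biotinylated H3(1-15)K9me1 peptide (75 nM final), then 30 min with library compounds; streptavidin donor and nickel chelate acceptor beads (10 ug/mL final) added, 30 min dark.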
G9a inh = qHTS Assay for Inhibitors of Histone Lysine Methyltransferase G9a. Potency, µM (top dose mostly 102 µM), usual class: inhibitors. G9a H3K9 monomethylation, AlphaScreen, 2 h. 350,000 tested, 8.8% active. Histone-lysine N-methyltransferase EHMT2 (Homo sapiens), Q96KQ7. AID 504332, 2011; also: nearly all actives have a fitted effect of over 75% in size
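AlphaScreen read-out: biotin-H3K9 peptide (500 nM) methylation by 20 nM enzyme with 20 uM SAM, 2 h at room temperature after 15 min compound preincubation; anti-monomethyl H3K9 antibody plus donor/acceptor beads, 10 min dark.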
JMJD2A Tudor inh = qHTS Assay for Inhibitors of JMJD2A-Tudor Domain | 390,000 tested, 4.4% active | AID 504339, 2011 | Potency, µM (highest dose often 114 µM), actives largely listed as inhibitors | Lysine-specific demethylase 4A (Homo sapiens), O75164 | AlphaScreen JMJD2A-Tudor / H3K4me3 peptide binding; also: nearly all actives have a fitted effect of over 50% in size
Numbers stand for hits; [ ] = another dose, or the depositor's remark. Calls follow the shape of the dose curve; as a rule, active = well fitted inhibition curve with a large enough effect; inconclusive = small, poorly fitted or top-dose-only effect; inactive = no such curve, though single readings can be large or run the other way.

How did CCCCCC(=O)NC(NC(=S)NC1CCS(=O)(=O)C1)C(Cl)(Cl)Cl (stereo not given) do in these assays?
BAZ2B inh: inactive; HP1b chromo inh: inactive; L3MBTL1 inh: inconclusive; G9a inh: 25µM; JMJD2A Tudor inh: inactive

What do the screens show for `Cc1sc(-c2cc3c([nH]c2=O)CC(c2ccccc2)CC3=O)nc1-c1ccc(Cl)cc1` (stereo not given)?
BAZ2B inh: inactive; HP1b chromo inh: inactive; G9a inh: inactive; JMJD2A Tudor inh: inactive

How did CN(C)S(=O)(=O)c1ccc(NC(=O)CCCNC(=O)c2ccc(Cl)cc2)cc1 do in these assays?
BAZ2B inh: inactive; HP1b chromo inh: inactive; G9a inh: inactive; JMJD2A Tudor inh: inactive

How did CN(C)CC/C=C1\c2ccccc2COc2ccc(CC(=O)O)cc21 do in these assays?
G9a inh: inactive

Results for Oc1c(C(c2ccc(Cl)cc2Cl)N2CCN(Cc3ccccc3)CC2)sc2nc(-c3ccco3)nn12 (stereo not given) ?
BAZ2B inh: inconclusive; HP1b chromo inh: inconclusive; G9a inh: 12.6µM; JMJD2A Tudor inh: inconclusive

Results for CCc1ccc(NC(=O)COC(=O)CN2C(=O)COc3ccccc32)cc1 ?
BAZ2B inh: inactive; HP1b chromo inh: inactive; G9a inh: inactive; JMJD2A Tudor inh: inactive

How did Cc1c(C=NNc2ccccc2)[nH]c(=O)[nH]c1=O do in these assays?
HP1b chromo inh: inactive; JMJD2A Tudor inh: inactive

What do the screens show for `O=C(NC(=S)Nc1ccc(S(=O)(=O)Nc2nccs2)cc1)c1cccnc1`?
BAZ2B inh: inconclusive; HP1b chromo inh: inactive; L3MBTL1 inh: inactive; G9a inh: 44.7µM; JMJD2A Tudor inh: inactive

What do the screens show for `Cc1ccc(Nc2cc(C(=O)NC3CCCC3)c3ccccc3n2)c(C)c1`?
HP1b chromo inh: inactive; G9a inh: inactive; JMJD2A Tudor inh: inactive

How did CCC1CCCCN1CCCNC(=O)CNC(=O)c1nn(-c2ccc(OC)c(Cl)c2)c(=O)c2ccccc12 (stereo not given) do in these assays?
BAZ2B inh: inactive; HP1b chromo inh: inactive; G9a inh: inactive[12.7 µM]; JMJD2A Tudor inh: inactive

What do the screens show for `Cc1ccn2c(NC3CCCC3)c(-c3cccs3)nc2c1`?
BAZ2B inh: inconclusive; HP1b chromo inh: inactive; L3MBTL1 inh: inactive; G9a inh: 44.7µM; JMJD2A Tudor inh: 10µM

Results for C=CCn1c(COc2cccc3ccc(C)nc23)nnc1SCC(=O)O ?
BAZ2B inh: inactive; HP1b chromo inh: inactive; G9a inh: inactive; JMJD2A Tudor inh: 28µM

How did CCCn1nc(C(=O)NNC(=O)CSC(C)C(=O)Nc2cc(C)on2)c2ccccc2c1=O (stereo not given) do in these assays?
BAZ2B inh: inactive; HP1b chromo inh: inactive; G9a inh: 22.4µM; JMJD2A Tudor inh: inactive

How did O=C(OCc1cccc([N+](=O)[O-])c1)c1ccc2ccccc2n1 do in these assays?
BAZ2B inh: inactive; HP1b chromo inh: inactive; L3MBTL1 inh: inactive; G9a inh: inactive; JMJD2A Tudor inh: inactive

What do the screens show for `Cc1ccc(-n2c(SCC(N)=O)nc3c(oc4ccccc43)c2=O)cc1`?
BAZ2B inh: inactive; HP1b chromo inh: inactive; G9a inh: inactive; JMJD2A Tudor inh: inactive

How did COc1ccc(-c2cc(-c3ccco3)[nH]c(=O)c2C#N)cc1OC do in these assays?
BAZ2B inh: 56µM; HP1b chromo inh: inactive; L3MBTL1 inh: inconclusive; G9a inh: 10µM; JMJD2A Tudor inh: inconclusive

Results for Cc1ccc2ccc(C)[n+](CCCS(=O)(=O)[O-])c2c1 ?
BAZ2B inh: inactive; HP1b chromo inh: inconclusive; G9a inh: inactive; JMJD2A Tudor inh: inactive[11.4 µM]

Results for O=C(O)Cc1ccc(NS(=O)(=O)c2ccccc2Cl)cc1 ?
BAZ2B inh: inconclusive; HP1b chromo inh: inactive; L3MBTL1 inh: inactive; G9a inh: 22.4µM; JMJD2A Tudor inh: inactive

What do the screens show for `O=C(CSc1nnc2scc(-c3ccccc3)n12)Nc1ccc(Cl)cc1`?
BAZ2B inh: inactive; HP1b chromo inh: inactive; G9a inh: inactive; JMJD2A Tudor inh: inactive

How did COc1cccc2c1cc1c(=O)n(CC(=O)NCc3ccco3)nc(C)n12 do in these assays?
BAZ2B inh: inactive; HP1b chromo inh: inactive; G9a inh: inactive; JMJD2A Tudor inh: inactive

Results for CCn1c(C)c(C)c2cc(C(=O)N3CCN(c4ccccc4)CC3)ccc21 ?
BAZ2B inh: 28µM; HP1b chromo inh: inconclusive; G9a inh: inconclusive; JMJD2A Tudor inh: 45µM

Results for COc1ccc2c(c1)CC(C(=O)Nc1cc(Cl)ccc1C)CO2 (stereo not given) ?
BAZ2B inh: inactive; HP1b chromo inh: inactive; G9a inh: inactive; JMJD2A Tudor inh: inactive

What do the screens show for `Cc1ccc(CNC(=O)C(=O)NCC(c2cccs2)S(=O)(=O)c2ccccc2)cc1` (stereo not given)?
BAZ2B inh: inactive; HP1b chromo inh: inactive; G9a inh: inactive; JMJD2A Tudor inh: inactive

How did Cc1cccc(N2C(=O)CC(Sc3nnc(C)s3)C2=O)c1 (stereo not given) do in these assays?
BAZ2B inh: inactive; HP1b chromo inh: inactive; L3MBTL1 inh: inactive; G9a inh: 10µM; JMJD2A Tudor inh: inactive

How did CCOc1ccc(C2CC(=O)n3nc(-c4ccc(C)cc4)nc3S2)cc1 (stereo not given) do in these assays?
BAZ2B inh: inactive; HP1b chromo inh: inactive; G9a inh: inconclusive; JMJD2A Tudor inh: inactive

Results for CCOC(=O)CCSc1nc(N2CCOCC2)c2c(c1C#N)CC(C)(C)OC2 ?
BAZ2B inh: inactive; HP1b chromo inh: inactive; G9a inh: 35µM; JMJD2A Tudor inh: inactive

Results for Cc1ccc(CNc2nc(-c3ccco3)nn2C(=O)c2ccccc2[N+](=O)[O-])cc1 ?
BAZ2B inh: 8.9µM; HP1b chromo inh: inconclusive; G9a inh: 13µM; JMJD2A Tudor inh: inconclusive

Results for Cc1nc(NC(=O)c2c(-c3ccccc3Cl)noc2C)sc1C ?
BAZ2B inh: inconclusive; HP1b chromo inh: inactive; JMJD2A Tudor inh: inactive

How did c1coc(-c2nc3n(n2)C2(CCCCC2)[C@@H]2CCCC[C@@H]2N3)c1 do in these assays?
BAZ2B inh: inconclusive; HP1b chromo inh: inactive; G9a inh: inactive; JMJD2A Tudor inh: inactive

What do the screens show for `Cc1occc1C(=O)N1CCCC(Nc2ccc(C(C)C)cc2)C1` (stereo not given)?
BAZ2B inh: inconclusive; HP1b chromo inh: inactive; G9a inh: 40µM; JMJD2A Tudor inh: inconclusive

What do the screens show for `CCOCCCn1c(=NC(=O)c2cccs2)c(C#N)cc2c(=O)n3cccc(C)c3nc21`?
BAZ2B inh: inactive; HP1b chromo inh: inactive; L3MBTL1 inh: inactive; G9a inh: 71µM; JMJD2A Tudor inh: inactive

Screening data (PubChem BioAssay)
